Source: ChEMBL document CHEMBL1961873, “Compounds: GSK PKIS; Assays: Nanosyn kinase panel” (2012)

How the values were obtained:
[1] = biological target: Sphingosine kinase 1 (Homo sapiens) (UniProt Q9NYA1); details: at 1 µM;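 further: mean SPHK1 inhibition value reported from the GSK PKIS kinase panel screen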
[2] = biological target: T1, Sphingosine kinase 2 (Homo sapiens) (UniProt Q9NRA0); details: at 0.1 µM
T1 sequence (whole entry): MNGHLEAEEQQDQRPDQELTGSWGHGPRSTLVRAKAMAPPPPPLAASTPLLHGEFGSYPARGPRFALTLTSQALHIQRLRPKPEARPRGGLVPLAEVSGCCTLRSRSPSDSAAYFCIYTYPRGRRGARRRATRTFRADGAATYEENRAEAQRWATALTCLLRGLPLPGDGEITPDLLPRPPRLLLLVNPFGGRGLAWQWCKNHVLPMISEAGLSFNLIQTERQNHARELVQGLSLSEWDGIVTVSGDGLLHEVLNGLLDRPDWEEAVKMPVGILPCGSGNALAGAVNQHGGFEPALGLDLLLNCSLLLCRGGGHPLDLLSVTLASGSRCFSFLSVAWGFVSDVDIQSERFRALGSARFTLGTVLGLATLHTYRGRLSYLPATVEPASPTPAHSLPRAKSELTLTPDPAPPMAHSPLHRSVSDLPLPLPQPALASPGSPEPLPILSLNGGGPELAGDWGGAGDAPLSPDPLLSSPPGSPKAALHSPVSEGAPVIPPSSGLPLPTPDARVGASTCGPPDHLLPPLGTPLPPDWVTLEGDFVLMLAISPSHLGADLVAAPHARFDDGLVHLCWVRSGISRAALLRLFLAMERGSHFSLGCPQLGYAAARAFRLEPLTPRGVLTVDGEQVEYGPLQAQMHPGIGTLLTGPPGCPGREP

[3] = biological target: T1, Sphingosine kinase 2 (Homo sapiens); details: at 1 µM
[4] = biological target: Casein kinase II subunit alpha (Homo sapiens) (UniProt P68400); details: at 0.1 µM
Sequence of Casein kinase II subunit alpha (Homo sapiens) (P68400 whole entry, looked up): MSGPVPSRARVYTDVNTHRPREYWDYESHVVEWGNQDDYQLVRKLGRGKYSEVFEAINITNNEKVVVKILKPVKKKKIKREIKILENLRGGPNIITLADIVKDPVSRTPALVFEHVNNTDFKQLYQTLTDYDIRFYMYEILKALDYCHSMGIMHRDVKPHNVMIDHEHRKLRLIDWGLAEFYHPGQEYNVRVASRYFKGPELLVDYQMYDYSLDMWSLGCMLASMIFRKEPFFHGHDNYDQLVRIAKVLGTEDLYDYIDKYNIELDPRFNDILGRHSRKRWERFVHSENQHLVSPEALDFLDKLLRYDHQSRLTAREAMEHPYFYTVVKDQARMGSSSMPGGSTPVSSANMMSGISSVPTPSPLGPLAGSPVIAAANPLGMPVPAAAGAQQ

[5] = biological target: Casein kinase II subunit alpha (Homo sapiens) (UniProt P68400); details: at 1 µM
[6] = biological target: T2, Inhibitor of nuclear factor kappa-B kinase subunit alpha (Homo sapiens) (UniProt O15111); details: at 0.1 µM
T2 sequence (whole entry): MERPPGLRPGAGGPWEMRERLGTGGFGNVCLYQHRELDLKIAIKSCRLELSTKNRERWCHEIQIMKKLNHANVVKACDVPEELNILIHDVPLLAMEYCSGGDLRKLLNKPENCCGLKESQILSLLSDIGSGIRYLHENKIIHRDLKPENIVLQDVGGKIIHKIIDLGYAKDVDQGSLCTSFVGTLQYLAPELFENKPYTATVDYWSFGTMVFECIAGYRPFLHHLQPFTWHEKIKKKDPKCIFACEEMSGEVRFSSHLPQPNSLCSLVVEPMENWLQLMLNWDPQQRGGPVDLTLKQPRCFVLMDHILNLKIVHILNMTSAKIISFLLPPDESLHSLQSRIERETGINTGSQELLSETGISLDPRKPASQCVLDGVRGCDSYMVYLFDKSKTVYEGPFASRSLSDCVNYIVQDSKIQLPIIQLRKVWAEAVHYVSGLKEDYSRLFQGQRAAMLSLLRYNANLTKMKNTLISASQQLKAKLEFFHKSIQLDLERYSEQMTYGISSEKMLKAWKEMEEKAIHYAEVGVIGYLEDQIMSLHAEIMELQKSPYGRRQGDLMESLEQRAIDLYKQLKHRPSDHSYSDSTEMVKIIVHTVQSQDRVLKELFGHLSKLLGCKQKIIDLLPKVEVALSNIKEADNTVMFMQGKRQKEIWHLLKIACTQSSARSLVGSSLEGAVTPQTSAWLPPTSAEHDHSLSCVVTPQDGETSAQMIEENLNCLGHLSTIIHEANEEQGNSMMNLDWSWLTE

[7] = biological target: T2, Inhibitor of nuclear factor kappa-B kinase subunit alpha (Homo sapiens); details: at 1 µM
[8] = biological target: T3, Inhibitor of nuclear factor kappa-B kinase subunit beta (Homo sapiens) (UniProt O14920); details: at 0.1 µM
T3 sequence (whole entry): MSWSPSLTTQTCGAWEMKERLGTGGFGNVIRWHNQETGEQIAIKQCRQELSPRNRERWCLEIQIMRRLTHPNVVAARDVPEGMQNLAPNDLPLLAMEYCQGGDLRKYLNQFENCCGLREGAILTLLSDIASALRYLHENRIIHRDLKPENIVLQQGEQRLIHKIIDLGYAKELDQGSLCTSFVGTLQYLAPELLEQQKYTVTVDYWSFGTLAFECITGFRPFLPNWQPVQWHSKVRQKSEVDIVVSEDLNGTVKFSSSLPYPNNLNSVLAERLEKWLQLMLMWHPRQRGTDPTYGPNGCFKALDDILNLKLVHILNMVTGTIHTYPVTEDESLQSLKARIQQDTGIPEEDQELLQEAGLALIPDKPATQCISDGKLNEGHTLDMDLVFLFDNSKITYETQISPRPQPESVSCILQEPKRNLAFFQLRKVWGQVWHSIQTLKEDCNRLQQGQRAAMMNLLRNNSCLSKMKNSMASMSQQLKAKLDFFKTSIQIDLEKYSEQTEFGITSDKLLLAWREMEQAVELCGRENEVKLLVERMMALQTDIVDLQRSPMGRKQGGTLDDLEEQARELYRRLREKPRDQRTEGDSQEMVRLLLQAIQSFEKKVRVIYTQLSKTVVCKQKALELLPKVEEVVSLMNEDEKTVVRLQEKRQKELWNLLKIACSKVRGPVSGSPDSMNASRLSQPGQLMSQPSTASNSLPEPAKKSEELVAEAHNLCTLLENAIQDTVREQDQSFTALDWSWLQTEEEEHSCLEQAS

[9] = biological target: T3, Inhibitor of nuclear factor kappa-B kinase subunit beta (Homo sapiens); details: at 1 µM
[10] = biological target: T4, Inhibitor of nuclear factor kappa-B kinase subunit epsilon (Homo sapiens) (UniProt Q14164); details: at 0.1 µM
T4 sequence (whole entry): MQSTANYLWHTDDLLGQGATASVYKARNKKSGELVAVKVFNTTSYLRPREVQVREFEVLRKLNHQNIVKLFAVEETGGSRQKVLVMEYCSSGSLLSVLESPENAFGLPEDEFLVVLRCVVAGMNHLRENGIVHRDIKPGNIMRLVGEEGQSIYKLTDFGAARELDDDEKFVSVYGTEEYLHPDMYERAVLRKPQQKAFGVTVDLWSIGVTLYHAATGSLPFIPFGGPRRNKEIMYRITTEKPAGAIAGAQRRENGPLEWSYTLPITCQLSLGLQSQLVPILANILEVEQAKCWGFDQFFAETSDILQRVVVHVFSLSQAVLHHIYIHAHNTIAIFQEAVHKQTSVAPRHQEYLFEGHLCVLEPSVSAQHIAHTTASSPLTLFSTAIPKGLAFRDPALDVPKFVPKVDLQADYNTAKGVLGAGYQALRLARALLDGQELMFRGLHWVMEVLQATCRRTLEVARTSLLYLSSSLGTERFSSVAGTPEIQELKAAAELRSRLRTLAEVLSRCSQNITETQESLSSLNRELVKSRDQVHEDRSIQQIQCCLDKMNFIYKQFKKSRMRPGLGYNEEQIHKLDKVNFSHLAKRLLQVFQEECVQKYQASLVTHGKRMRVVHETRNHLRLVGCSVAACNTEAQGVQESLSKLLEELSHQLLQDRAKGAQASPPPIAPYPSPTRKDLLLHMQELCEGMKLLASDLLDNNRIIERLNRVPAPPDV

[11] = biological target: T4, Inhibitor of nuclear factor kappa-B kinase subunit epsilon (Homo sapiens); details: at 1 µM
[12] = biological target: T5, Serine/threonine-protein kinase Nek1 (Homo sapiens) (UniProt Q96PY6); details: at 0.1 µM
T5 sequence (whole entry): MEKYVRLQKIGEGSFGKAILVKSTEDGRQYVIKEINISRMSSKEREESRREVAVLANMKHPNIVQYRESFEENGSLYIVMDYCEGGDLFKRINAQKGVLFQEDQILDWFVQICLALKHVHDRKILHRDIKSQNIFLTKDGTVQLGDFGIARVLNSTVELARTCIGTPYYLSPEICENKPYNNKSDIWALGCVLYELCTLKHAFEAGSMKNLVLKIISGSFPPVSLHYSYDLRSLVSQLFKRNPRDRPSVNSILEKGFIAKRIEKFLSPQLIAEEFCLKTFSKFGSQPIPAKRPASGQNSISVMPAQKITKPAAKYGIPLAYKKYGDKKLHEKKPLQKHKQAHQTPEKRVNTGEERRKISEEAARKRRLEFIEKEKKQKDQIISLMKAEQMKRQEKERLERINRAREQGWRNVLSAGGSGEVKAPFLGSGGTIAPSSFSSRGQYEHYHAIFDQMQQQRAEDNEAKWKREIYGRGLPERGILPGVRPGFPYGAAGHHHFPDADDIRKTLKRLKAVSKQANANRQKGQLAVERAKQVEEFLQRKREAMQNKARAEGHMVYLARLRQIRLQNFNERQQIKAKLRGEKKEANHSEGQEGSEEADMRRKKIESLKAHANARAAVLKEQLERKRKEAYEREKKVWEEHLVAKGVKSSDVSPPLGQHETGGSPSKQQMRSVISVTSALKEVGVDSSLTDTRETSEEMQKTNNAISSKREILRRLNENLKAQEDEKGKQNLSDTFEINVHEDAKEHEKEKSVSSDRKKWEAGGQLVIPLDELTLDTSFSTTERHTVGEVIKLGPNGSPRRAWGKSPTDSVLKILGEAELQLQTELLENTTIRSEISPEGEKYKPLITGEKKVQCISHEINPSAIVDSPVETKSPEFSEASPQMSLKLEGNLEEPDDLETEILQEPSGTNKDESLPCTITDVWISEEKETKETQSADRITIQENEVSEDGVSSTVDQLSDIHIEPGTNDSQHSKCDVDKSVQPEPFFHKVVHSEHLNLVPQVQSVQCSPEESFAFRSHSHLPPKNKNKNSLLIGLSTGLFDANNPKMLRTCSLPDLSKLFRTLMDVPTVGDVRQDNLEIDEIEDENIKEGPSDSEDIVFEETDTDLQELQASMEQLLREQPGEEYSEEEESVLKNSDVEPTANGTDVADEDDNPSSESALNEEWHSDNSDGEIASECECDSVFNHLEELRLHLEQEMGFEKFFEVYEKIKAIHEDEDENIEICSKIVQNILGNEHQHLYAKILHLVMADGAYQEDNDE

[13] = biological target: T5, Serine/threonine-protein kinase Nek1 (Homo sapiens); details: at 1 µM
[14] = biological target: T6, Serine/threonine-protein kinase Nek2 (Homo sapiens) (UniProt P51955); details: at 0.1 µM
T6 sequence (whole entry): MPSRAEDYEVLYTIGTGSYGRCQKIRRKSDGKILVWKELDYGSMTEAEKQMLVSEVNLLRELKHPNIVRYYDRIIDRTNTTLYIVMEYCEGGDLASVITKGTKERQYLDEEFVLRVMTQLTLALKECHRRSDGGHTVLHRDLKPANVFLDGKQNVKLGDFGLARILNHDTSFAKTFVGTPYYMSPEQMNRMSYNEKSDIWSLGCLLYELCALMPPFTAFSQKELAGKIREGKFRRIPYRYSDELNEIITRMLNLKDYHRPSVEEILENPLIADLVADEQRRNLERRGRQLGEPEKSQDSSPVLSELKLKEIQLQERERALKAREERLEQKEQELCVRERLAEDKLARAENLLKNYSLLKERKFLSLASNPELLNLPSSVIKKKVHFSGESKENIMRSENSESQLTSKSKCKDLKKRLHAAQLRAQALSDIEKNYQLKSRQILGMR

[15] = biological target: T6, Serine/threonine-protein kinase Nek2 (Homo sapiens); details: at 1 µM
[16] = biological target: Serine/threonine-protein kinase Nek6 (Homo sapiens) (UniProt Q9HC98); details: at 0.1 µM
Sequence of Serine/threonine-protein kinase Nek6 (Homo sapiens) (Q9HC98 whole entry): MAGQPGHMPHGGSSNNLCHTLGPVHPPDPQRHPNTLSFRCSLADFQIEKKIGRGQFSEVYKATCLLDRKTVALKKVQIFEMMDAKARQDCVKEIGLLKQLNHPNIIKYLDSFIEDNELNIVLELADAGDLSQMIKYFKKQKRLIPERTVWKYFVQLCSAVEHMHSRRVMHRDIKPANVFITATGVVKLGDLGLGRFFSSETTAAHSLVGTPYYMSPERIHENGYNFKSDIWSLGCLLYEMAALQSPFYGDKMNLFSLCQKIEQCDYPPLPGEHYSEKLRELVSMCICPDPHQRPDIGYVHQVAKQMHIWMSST

[17] = biological target: Serine/threonine-protein kinase Nek6 (Homo sapiens) (UniProt Q9HC98); details: at 1 µM
[18] = biological target: Serine/threonine-protein kinase Nek7 (Homo sapiens) (UniProt Q8TDX7); details: at 0.1 µM
Sequence of Serine/threonine-protein kinase Nek7 (Homo sapiens) (Q8TDX7 whole entry, looked up): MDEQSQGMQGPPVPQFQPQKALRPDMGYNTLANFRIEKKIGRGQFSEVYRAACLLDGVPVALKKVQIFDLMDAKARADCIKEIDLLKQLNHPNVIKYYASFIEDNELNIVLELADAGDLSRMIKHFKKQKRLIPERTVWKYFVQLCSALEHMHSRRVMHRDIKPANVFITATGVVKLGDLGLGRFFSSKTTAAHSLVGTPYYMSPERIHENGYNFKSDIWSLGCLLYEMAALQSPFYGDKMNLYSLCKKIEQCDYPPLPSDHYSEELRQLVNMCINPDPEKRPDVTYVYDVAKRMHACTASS

[19] = biological target: Serine/threonine-protein kinase Nek7 (Homo sapiens) (UniProt Q8TDX7); details: at 1 µM
[20] = biological target: T7, Serine/threonine-protein kinase Nek9 (Homo sapiens) (UniProt Q8TD19); details: at 0.1 µM;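 further: reported value is the mean percent inhibition of NEK9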
T7 sequence (whole entry): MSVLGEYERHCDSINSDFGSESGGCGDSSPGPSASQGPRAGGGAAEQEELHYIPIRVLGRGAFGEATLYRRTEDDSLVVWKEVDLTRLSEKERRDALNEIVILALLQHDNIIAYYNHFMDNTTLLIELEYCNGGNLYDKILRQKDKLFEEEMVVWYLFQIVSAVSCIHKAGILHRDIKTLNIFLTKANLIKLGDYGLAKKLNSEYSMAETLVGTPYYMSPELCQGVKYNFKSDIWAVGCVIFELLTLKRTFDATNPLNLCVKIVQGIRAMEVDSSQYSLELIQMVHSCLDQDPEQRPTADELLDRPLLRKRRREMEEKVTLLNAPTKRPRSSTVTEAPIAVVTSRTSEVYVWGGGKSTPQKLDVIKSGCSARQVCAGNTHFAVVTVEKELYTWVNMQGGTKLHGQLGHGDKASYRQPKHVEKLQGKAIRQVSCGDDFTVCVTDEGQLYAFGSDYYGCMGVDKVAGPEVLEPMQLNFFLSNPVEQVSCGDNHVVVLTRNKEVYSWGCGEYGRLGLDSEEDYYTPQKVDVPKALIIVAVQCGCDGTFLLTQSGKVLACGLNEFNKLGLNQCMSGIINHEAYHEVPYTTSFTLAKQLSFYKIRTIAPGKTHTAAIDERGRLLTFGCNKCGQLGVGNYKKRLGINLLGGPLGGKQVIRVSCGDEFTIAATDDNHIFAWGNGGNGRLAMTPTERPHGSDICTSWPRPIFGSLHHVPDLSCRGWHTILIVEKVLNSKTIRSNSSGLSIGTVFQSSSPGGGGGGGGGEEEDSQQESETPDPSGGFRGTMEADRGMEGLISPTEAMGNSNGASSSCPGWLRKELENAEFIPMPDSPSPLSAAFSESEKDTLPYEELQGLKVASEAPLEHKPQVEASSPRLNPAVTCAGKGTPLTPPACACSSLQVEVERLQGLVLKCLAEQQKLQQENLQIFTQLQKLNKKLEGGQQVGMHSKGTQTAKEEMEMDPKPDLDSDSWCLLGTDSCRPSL

Sequence of Sphingosine kinase 1 (Homo sapiens) (Q9NYA1 whole entry): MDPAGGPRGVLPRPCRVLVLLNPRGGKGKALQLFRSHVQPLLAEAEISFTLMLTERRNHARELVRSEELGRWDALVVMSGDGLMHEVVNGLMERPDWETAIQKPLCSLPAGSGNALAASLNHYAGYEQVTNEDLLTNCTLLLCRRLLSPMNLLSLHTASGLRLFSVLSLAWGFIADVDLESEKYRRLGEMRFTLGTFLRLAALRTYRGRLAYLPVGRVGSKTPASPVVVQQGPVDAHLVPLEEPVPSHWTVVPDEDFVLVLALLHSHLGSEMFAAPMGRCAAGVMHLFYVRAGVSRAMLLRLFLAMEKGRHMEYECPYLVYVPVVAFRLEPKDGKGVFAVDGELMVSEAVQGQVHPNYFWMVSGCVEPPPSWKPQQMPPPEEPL

NS(=O)(=O)c1ccc(-c2cc3ccncc3cc2OCc2ccccc2)cc1
inhibition [1]: -2.02%
inhibition [2]: -0.23%
inhibition [3]: 1%
inhibition [4]: 5.15%
inhibition [5]: 12.6%
inhibition [6]: 0.99%
inhibition [7]: 8.71%
inhibition [8]: 8.26%
inhibition [9]: 21.9%
inhibition [10]: 5.72%
inhibition [11]: 2.21%
inhibition [12]: 2.31%
inhibition [13]: 2.44%
inhibition [14]: 3.99%
inhibition [15]: 3.04%
inhibition [16]: 3.18%
inhibition [17]: 3.3%
inhibition [18]: 5.28%
inhibition [19]: 4.88%
inhibition [20]: 9.27%
